Laboratory results published in the supplement of paper PMC10849652.
About 7,900 targets were measured; listed, in parts, are those with a hit and a random draw of the rest. About 0.6% of all pairs of compound and target were hits.

compound: CN1CCN(CCOc2cc(OC3CCOCC3)c3c(Nc4c(Cl)ccc5c4OCO5)ncnc3c2)CC1 [saracatinib]; test: log2 fold change, soluble protein after heating vs DMSO (PISA); higher = thermal stabilisation; K562 cells, 10 uM, 30 min; active = over 0.2 and 3.5 SD of the protein, either way, in both replicates (recomputed)
Method in brief: (§1)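 Soluble protein was quantified by TMTpro 16plex LC-MS/MS after channel sums were equalised. It was obtained as the supernatant after 21,000xg for 90 min from pooled aliquots of K562 cells (2×10^6 cells/mL, 10 μM compound, 30 min) heated for 3 min across 48°C-58°C and extracted in PBS with 0.5% NP-40 at 4°C. Thermal stability values are relative to control samples and come from duplicates. They are given as log2 fold changes.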

Sequence of UniProt Q6UWB1 (Q6UWB1 whole entry, looked up): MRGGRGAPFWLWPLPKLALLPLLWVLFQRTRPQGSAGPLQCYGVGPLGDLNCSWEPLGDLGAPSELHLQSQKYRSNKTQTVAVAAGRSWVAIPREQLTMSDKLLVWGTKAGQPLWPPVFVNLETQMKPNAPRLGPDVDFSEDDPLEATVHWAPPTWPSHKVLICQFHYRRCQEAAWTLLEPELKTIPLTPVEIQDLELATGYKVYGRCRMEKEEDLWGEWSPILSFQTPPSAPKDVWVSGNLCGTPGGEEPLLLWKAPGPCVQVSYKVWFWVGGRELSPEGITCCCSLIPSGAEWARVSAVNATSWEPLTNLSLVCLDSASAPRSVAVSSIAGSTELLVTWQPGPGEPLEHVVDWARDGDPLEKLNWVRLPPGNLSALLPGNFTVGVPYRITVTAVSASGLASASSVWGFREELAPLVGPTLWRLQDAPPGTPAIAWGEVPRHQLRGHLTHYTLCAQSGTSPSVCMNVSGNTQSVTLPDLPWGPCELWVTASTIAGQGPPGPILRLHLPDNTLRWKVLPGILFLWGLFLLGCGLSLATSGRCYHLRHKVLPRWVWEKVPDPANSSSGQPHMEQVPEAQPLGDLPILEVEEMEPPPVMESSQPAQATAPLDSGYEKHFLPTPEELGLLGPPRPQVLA
Sequence of UniProt P36507 (P36507 whole entry, looked up): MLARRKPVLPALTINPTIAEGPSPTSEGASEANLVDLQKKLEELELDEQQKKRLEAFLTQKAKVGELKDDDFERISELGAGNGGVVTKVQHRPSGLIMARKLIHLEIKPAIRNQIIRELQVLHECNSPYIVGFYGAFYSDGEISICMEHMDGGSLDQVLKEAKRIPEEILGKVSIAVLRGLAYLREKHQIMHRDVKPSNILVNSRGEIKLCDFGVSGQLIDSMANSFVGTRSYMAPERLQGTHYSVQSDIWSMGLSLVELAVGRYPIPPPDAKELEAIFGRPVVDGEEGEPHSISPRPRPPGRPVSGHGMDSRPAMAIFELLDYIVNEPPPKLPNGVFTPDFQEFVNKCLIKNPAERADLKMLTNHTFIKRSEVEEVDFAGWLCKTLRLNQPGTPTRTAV
Sequence of UniProt Q03252 (Q03252 whole entry, looked up): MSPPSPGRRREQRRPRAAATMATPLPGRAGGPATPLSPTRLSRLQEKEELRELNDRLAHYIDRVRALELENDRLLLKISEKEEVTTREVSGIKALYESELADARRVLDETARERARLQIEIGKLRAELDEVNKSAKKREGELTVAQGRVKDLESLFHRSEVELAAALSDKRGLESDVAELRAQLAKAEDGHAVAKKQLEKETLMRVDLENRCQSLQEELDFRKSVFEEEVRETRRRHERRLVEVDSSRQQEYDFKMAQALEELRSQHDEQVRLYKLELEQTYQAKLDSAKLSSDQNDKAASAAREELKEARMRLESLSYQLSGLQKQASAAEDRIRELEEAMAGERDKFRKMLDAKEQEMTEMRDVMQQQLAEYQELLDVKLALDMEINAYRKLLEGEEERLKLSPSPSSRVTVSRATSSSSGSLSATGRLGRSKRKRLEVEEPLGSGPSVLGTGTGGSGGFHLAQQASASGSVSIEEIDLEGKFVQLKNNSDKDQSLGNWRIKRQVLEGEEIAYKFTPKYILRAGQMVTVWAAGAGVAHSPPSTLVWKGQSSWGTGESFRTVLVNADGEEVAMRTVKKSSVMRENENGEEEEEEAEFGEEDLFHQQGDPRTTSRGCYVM
Sequence of UniProt Q9C0E8 (Q9C0E8 whole entry, looked up): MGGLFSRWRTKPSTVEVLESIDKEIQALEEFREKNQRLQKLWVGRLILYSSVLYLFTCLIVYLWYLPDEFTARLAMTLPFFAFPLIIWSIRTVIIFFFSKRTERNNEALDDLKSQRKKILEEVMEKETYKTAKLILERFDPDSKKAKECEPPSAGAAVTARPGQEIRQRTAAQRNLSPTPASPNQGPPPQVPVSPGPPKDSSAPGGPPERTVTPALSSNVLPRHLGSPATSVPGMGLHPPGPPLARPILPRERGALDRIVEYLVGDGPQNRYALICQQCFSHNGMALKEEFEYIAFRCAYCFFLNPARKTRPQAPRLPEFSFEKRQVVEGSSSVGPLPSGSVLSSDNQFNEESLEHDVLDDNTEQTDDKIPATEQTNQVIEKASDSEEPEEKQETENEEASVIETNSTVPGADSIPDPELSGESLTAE
Sequence of UniProt Q14676 (Q14676 whole entry, looked up): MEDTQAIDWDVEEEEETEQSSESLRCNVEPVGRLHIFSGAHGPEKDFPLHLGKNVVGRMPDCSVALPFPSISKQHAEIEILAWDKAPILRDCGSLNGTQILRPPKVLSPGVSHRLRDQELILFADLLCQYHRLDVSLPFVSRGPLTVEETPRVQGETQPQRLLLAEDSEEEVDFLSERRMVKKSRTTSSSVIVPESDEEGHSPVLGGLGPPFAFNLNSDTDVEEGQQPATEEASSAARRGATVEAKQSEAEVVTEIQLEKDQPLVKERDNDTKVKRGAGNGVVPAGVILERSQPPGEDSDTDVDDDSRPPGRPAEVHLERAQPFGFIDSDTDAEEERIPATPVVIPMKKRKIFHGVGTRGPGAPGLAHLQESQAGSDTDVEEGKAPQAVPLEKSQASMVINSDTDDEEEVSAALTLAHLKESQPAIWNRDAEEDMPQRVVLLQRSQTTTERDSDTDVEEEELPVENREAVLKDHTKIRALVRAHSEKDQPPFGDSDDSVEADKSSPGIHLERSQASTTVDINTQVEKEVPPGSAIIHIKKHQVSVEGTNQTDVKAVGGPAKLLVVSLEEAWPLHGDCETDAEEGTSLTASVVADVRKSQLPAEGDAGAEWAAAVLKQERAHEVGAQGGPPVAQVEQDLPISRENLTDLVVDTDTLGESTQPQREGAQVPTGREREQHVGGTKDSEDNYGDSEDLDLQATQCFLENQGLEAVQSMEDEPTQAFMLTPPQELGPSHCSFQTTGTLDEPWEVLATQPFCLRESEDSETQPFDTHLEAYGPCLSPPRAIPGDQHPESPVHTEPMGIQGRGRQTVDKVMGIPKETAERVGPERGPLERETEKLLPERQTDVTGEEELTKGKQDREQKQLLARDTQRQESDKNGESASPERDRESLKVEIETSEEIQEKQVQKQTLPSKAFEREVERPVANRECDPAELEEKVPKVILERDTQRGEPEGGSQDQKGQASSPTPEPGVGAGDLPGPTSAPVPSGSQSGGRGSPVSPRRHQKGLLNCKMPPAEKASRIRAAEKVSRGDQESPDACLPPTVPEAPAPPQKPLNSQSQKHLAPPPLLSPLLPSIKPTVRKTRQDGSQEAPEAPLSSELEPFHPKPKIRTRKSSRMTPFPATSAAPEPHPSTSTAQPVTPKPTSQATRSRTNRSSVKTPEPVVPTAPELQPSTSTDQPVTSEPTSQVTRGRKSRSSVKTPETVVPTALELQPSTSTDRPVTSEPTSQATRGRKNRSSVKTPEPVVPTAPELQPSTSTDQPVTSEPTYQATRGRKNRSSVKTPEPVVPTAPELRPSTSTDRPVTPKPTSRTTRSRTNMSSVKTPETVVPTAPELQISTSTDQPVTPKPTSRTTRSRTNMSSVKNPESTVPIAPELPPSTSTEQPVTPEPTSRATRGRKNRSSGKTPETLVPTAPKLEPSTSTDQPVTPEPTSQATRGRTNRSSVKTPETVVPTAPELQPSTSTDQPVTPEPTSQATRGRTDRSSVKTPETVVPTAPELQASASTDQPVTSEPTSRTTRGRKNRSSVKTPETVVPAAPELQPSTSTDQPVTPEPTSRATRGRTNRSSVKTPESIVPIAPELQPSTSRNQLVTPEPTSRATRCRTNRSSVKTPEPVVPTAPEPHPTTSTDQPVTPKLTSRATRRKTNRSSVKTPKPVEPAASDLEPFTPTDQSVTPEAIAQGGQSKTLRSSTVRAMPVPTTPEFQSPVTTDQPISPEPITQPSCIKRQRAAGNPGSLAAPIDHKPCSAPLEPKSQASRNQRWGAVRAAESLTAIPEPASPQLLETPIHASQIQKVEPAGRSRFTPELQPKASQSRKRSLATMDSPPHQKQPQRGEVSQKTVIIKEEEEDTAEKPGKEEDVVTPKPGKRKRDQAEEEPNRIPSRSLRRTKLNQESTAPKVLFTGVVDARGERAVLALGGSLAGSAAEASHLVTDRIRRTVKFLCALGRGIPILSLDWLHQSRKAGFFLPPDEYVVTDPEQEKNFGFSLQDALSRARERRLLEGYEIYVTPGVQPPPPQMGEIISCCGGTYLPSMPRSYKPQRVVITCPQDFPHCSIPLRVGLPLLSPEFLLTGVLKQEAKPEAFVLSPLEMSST
Sequence of UniProt Q9UGP4 (Q9UGP4 whole entry, looked up): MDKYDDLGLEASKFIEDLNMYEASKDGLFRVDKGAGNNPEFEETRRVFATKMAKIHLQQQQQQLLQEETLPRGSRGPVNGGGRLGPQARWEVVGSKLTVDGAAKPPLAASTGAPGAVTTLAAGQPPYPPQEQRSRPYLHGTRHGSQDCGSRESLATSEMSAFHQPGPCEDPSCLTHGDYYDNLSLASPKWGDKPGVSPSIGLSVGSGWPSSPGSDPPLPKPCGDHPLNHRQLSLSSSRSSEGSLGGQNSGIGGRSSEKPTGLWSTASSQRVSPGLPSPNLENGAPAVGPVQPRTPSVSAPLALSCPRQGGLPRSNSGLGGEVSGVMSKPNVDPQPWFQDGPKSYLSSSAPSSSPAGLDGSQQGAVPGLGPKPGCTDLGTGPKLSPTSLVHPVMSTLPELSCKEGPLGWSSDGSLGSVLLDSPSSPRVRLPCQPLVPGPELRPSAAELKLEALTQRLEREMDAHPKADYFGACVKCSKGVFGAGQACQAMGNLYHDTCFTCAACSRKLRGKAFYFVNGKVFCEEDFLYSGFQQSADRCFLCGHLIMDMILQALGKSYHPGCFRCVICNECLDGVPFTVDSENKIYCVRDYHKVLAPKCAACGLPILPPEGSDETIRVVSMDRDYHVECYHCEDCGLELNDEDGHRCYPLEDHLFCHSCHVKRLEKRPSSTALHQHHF
Sequence of UniProt Q8WV07 (Q8WV07 whole entry, looked up): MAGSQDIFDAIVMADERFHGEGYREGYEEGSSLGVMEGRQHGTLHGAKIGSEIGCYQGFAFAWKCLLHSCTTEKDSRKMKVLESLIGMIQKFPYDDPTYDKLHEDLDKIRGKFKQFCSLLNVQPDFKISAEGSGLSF

Target | log2 fold change
LTV1 (UniProt Q96GA3) | -0.09 (inactive)
LMNB1 (UniProt P20700) | 0.029 (inactive)
LNPK (UniProt Q9C0E8) | 0.085 (inactive)
LDAH isoform 2 (UniProt Q9H6V9) | 0.092 (inactive)
IL27RA (UniProt Q6UWB1) | 0.062 (inactive)
KIF2C (UniProt Q99661) | 0.003 (inactive)
LAMP2 (UniProt P13473) | 0.078 (inactive)
LMNB2 (UniProt Q03252) | -0.031 (inactive)
MAP1LC3B2 (UniProt A6NCE7) | 0.016 (inactive)
METAP1D (UniProt Q6UB28) | 0.088 (inactive)
LIMD1 (UniProt Q9UGP4) | 0.074 (inactive)
MED17 (UniProt Q9NVC6) | -0.063 (inactive)
KIF3A (UniProt Q9Y496) | -0.102 (inactive)
IKZF1 (UniProt Q13422) | 0.038 (inactive)
KSR1 (UniProt Q8IVT5) | -0.229 (inactive)
MAIP1 (UniProt Q8WWC4) | 0.03 (inactive)
LPGAT1 (UniProt Q92604) | 0.111 (inactive)
LTO1 (UniProt Q8WV07) | 0.071 (inactive)
LARP4 isoform 4 (UniProt Q71RC2) | -0.066 (inactive)
IMMP1L (UniProt Q96LU5) | -0.041 (inactive)

Target | log2 fold change
LRBA (UniProt P50851) | 0.039 (inactive)
LMBRD2 (UniProt Q68DH5) | 0.04 (inactive)
MAP2K2 (UniProt P36507) | 0.012 (inactive)
ITM2B (UniProt Q9Y287) | -0.181 (inactive)
IPO13 (UniProt O94829) | 0.111 (inactive)
ILRUN (UniProt Q9H6K1) | -0.132 (inactive)
IRF2BPL (UniProt Q9H1B7) | 0.003 (inactive)
LDLR (UniProt P01130) | 0.113 (inactive)
LUC7L3 (UniProt O95232) | -0.003 (inactive)
MAP2K7 isoform 4 (UniProt O14733) | 0.063 (inactive)
MDC1 (UniProt Q14676) | -0.194 (inactive)
MAP2K1 (UniProt Q02750) | 0.02 (inactive)
MARK3 (UniProt P27448) | 0.024 (inactive)
KIF21A isoform 4 (UniProt Q7Z4S6) | 0.001 (inactive)
LEMD3 (UniProt Q9Y2U8) | -0.014 (inactive)
KDM5D isoform 3 (UniProt Q9BY66) | -0.063 (inactive)
IK (UniProt Q13123) | -0.006 (inactive)
KLC2 (UniProt Q9H0B6) | -0.107 (inactive)
INPP5B (UniProt P32019) | 0.024 (inactive)

compound: CN1CCN(c2nc(C3=C(c4c[nH]c5ccccc45)C(=O)NC3=O)c3ccccc3n2)CC1 [sotrastaurin]; test: as above
Method in brief: as §1

Target | log2 fold change
LTV1 (UniProt Q96GA3) | -0.037 (inactive)
LMNB1 (UniProt P20700) | -0.11 (inactive)
LNPK (UniProt Q9C0E8) | 0.047 (inactive)
LDAH isoform 2 (UniProt Q9H6V9) | 0.035 (inactive)
IL27RA (UniProt Q6UWB1) | 0.014 (inactive)
KIF2C (UniProt Q99661) | -0.048 (inactive)
LAMP2 (UniProt P13473) | 0.123 (inactive)
LMNB2 (UniProt Q03252) | -0.127 (inactive)
MAP1LC3B2 (UniProt A6NCE7) | -0.115 (inactive)
METAP1D (UniProt Q6UB28) | -0.042 (inactive)
LIMD1 (UniProt Q9UGP4) | -0.011 (inactive)
MED17 (UniProt Q9NVC6) | -0.145 (inactive)
KIF3A (UniProt Q9Y496) | -0.073 (inactive)
IKZF1 (UniProt Q13422) | -0.133 (inactive)
KSR1 (UniProt Q8IVT5) | -0.149 (inactive)
MAIP1 (UniProt Q8WWC4) | 0.06 (inactive)
LPGAT1 (UniProt Q92604) | -0.001 (inactive)
LTO1 (UniProt Q8WV07) | -0.003 (inactive)
LARP4 isoform 4 (UniProt Q71RC2) | -0.051 (inactive)
IMMP1L (UniProt Q96LU5) | -0.005 (inactive)

Target | log2 fold change
LRBA (UniProt P50851) | -0.031 (inactive)
LMBRD2 (UniProt Q68DH5) | 0.02 (inactive)
MAP2K2 (UniProt P36507) | -0.037 (inactive)
ITM2B (UniProt Q9Y287) | 0.123 (inactive)
IPO13 (UniProt O94829) | -0.123 (inactive)
ILRUN (UniProt Q9H6K1) | -0.029 (inactive)
IRF2BPL (UniProt Q9H1B7) | -0.044 (inactive)
LDLR (UniProt P01130) | 0.003 (inactive)
LUC7L3 (UniProt O95232) | 0.013 (inactive)
MAP2K7 isoform 4 (UniProt O14733) | 0.026 (inactive)
MDC1 (UniProt Q14676) | -0.003 (inactive)
MAP2K1 (UniProt Q02750) | 0.028 (inactive)
MARK3 (UniProt P27448) | -0.434 (active)
KIF21A isoform 4 (UniProt Q7Z4S6) | -0.006 (inactive)
LEMD3 (UniProt Q9Y2U8) | 0.013 (inactive)
KDM5D isoform 3 (UniProt Q9BY66) | 0.078 (inactive)
IK (UniProt Q13123) | -0.037 (inactive)
KLC2 (UniProt Q9H0B6) | -0.032 (inactive)
INPP5B (UniProt P32019) | -0.079 (inactive)
